Source: PubChem
An excerpt weighted towards active compounds, which were near 12% of everything screened.
L3MBTL1 block: inhibitors of human L3MBTL1; 230,000 tested, 0.66% active; Potency, µM (series often up to 57.1 µM), for inactives: top-dose activity, negative = inhibition, actives largely listed as inhibitors; AlphaScreen L3MBTL1–H3K9me1 peptide binding; Q9Y468; AID 485360; note: % is set by controls: 0 for no effect and ±100 for the full control effect; nearly all actives have a fitted effect of over 60% in size
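L3MBTL1 (50 nM) pre-complexed 30 min with biotinylated H3(1-15)K9me1 peptide (75 nM), then compounds added for 30 min at room temperature; AlphaScreen streptavidin donor/nickel chelate acceptor beads (10 ug/mL final) read after 30 min dark incubation.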
HP1b binding inh: blocks HP1-beta chromodomain binding to methylated histone tails. AlphaScreen HP1-beta / biotin-H3K9me3 peptide binding. Potency, µM (top dose mostly 114 µM), without a hit: at the top dose activity change, negative = inhibition, usual class: inhibitors. 390,000 tested, 0.56% active. AID 540317; note: nearly all actives have a fitted effect of over 70% in size
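AlphaScreen: HP1-beta (50 nM) preformed 30 min with biotin-H3(1-18)K9me3 peptide (50 nM) in PBS pH 7.4, 0.01% Tween-20. Compound added for 30 min at RT, then streptavidin donor/nickel chelate acceptor beads (10 ug/mL) for 30 min.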
BAZ2B inh: BAZ2B (human) inhibition | 360,000 tested, 4.4% active | Q9UIF8 | Potency, µM (doses to about 114 µM), inactives show top-dose activity change, negative = inhibition, most hits filed as inhibitors | AlphaScreen BAZ2B-H3K14Ac peptide displacement | AID 504333; note: % is set by controls: 0 for no effect and ±100 for the full control effect; nearly all actives have a fitted effect of over 60% in size
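AlphaScreen displacement: compounds (up to 110uM) incubated 30 min at room temperature with a preformed 50 nM BAZ2B/50 nM biotinylated H3K14Ac peptide complex in PBS pH 7.4 with Tween-20. Donor and acceptor beads at 10 ug/mL final added, 20 min light-protected before reading.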
Sfp PPTase inh: Sfp phosphopantetheinyl transferase inhibition; Biochemical Sfp PPTase activity, qHTS; 310,000 tested, 3.5% active; Q9F4F7; AID 1490; Potency, µM, for inactives: largest response in the series, negative = inhibition, hits mostly inhibitors;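 note: the enzyme is Sfp with the accession as filed and its product quenches rhodamine fluorescence; 0% = enzyme reaction without inhibitor and -100% = no enzyme wells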
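Fluorescence-quenching assay with 15 nM Sfp, 5 uM rhodamine-CoA and 12.5 uM BHQ-2-labelled ybbR peptide in pH 7.6 Hepes/MgCl2 buffer. Enzyme was pre-incubated with compound for 15 min at room temperature. Rate was taken from the 30-min fluorescence change (525/598 nm).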
JMJD2A Tudor inh: blocks the human JMJD2A Tudor domain; O75164; Potency, µM (titrated, usually from 114 µM), for the others: top-dose activity change, negative = inhibition, usual class: inhibitors; AlphaScreen JMJD2A-Tudor / H3K4me3 peptide binding; 390,000 tested, 4.4% active; note: % is set by controls: 0 for no effect and ±100 for the full control effect; nearly all actives have a fitted effect of over 50% in size
G9a block: inhibitors of human histone lysine methyltransferase G9a | Potency, µM (series often up to 102 µM), inactives show top-dose activity, negative = inhibition, actives largely listed as inhibitors | Q96KQ7 | 350,000 tested, 8.8% active | G9a H3K9 monomethylation, AlphaScreen, 2 h | AID 504332; note: % is set by controls: 0 for no effect and ±100 for the full control effect; nearly all actives have a fitted effect of over 75% in size
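AlphaScreen read-out: biotin-H3K9 peptide (500 nM) methylation by 20 nM enzyme with 20 uM SAM, 2 h at room temperature after 15 min compound preincubation; anti-monomethyl H3K9 antibody plus donor/acceptor beads, 10 min dark.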
* hit, by the source's call; ? = inconclusive; . = not tested or not shown; [ ] = dose if it differs, or a comment. Calls come from the whole dose curve; as a rule, active = well fitted curve in the direction sought with a large enough effect; inconclusive = small, poorly fitted or top-dose-only effect, or another doubt; inactive = no such curve, though single readings can be large; an effect the other way counts as inactive or inconclusive. Potency is the fitted concentration of half-maximal effect.

SMILES | L3MBTL1 block | HP1b binding inh | BAZ2B inh | Sfp PPTase inh | JMJD2A Tudor inh | G9a block
CCOC(=O)c1ccc(NC(=O)CSc2nccn2C)cc1 | . | 32% | ? | 6% | -21% | ?
CCC(=O)NC1CCc2cccc(OC)c2C1 (stereo not drawn) | . | . | . | 11% | . | ?
CNc1sc(C(=O)c2cccs2)c(N)c1-c1nc2ccccc2s1 | -28% | -16% | -6% | 13µM* | 50µM* | ?
CNc1cc(NS(=O)(=O)c2ccc(N)cc2)nc(NC)n1 | 7% | 19% | 50µM* | -10% | 89µM* | 11%[12.7 µM]
COc1ccc(Oc2ncc3nc(-c4ccc(OC)cc4)c(=O)n(C)c3n2)cc1 | . | . | . | -5% | . | 11%[0.501 µM]
Cc1ccc(OCC(=O)NCc2ccco2)cc1C | 1%[11.4 µM] | 3% | -35% | ? | -22% | -40%[59 µM]
Cn1c(=S)c2[nH]c(SCCC(C)(C)C)nc2n(C)c1=O | . | 1% | . | . | 22µM* | .
CS(=O)(=O)C1=NN2C(=N)/C(=C\c3ccc(OC(=O)c4ccco4)cc3)C(=O)N=C2S1 | . | 26% | 50µM* | -22% | -11% | 45µM*
CCc1ccc(CNC(=O)c2cc(=O)[nH]c3ccc(S(=O)(=O)N4CCCCC4)cc23)cc1 | . | 42% | -2% | . | -7% | 5%[59 µM]
CNC(=O)C1CC(=O)N(CCc2ccccc2)C(=Nc2ccc(OC)cc2)S1 (stereo not drawn) | -7% | 12% | -23% | -3% | -11% | -2%
COCCNc1nc(-c2ccccc2CN(C)C)nc2ccccc12 | . | . | . | 4% | . | .
O=C(CCN1C(=O)C2CC=C(Cl)CC2C1=O)NCc1ccco1 (stereo not drawn) | -1% | 32% | 2% | -25% | -26% | -9%[59 µM]
CC(C)Oc1ccccc1C1CC(=O)Nc2cc3c(cc21)OCCO3 (stereo not drawn) | 0% | -11% | 50µM* | 1% | ? | -9%[59 µM]
NS(=O)(=O)c1ccc(CCNCC(=O)N2CCC(Cc3ccccc3)CC2)cc1 | 15% | -12% | 56µM* | ? | -35%[11.4 µM] | .
CCOC(=O)C1=C(C)OC(N)=C(C#N)C1c1ccsc1 (stereo not drawn) | -3% | 41% | -38% | -2% | -7% | 10µM*
COC(=O)C1=C(C)N(c2cc(C)cc(C)c2)/C(=C/c2ccc(O)cc2)C1=O | . | -11% | -23% | 45µM* | -29% | ?
CC(C)CN(C(=O)/C=C/c1nc2ccccc2s1)C1CCS(=O)(=O)C1 (stereo not drawn) | -15% | 0% | 3% | . | -21% | 56µM*
CCOc1ccc(NC(=O)c2c(NCc3cccs3)sc3c2CCCCC3)cc1 | . | -5% | ? | . | ? | 8.9µM*
COc1ccc(-c2cc(C(F)(F)F)nc(SCCC(=O)Nc3c(C)cccc3C)n2)cc1 | . | 41% | 2% | . | 7% | 4%[59 µM]
COCCCNC(=S)N/N=C/c1ccc(OC)cc1 | 1% | 21% | -3% | -3% | -10% | .
N#Cc1cccc(NC(=O)N2CC3(CCN(C(=O)c4cccc(F)c4)CC3)C2)c1 | . | . | . | 1% | . | -1%[12.7 µM]
Cc1ccc(C2=NN(C(=O)CSc3nnnn3C)C(c3ccco3)C2)cc1 (stereo not drawn) | -3% | 18% | -8% | . | -17% | 0.89µM*
Cc1ccc2[nH]c(C(=O)Nc3ccccc3)cc2c1 | . | 43% | 2% | . | 6% | 8%[59 µM]
COc1ccccc1-c1sc2cc3c(cc2c1C#CCO)OCO3 | -6% | 34% | -16% | . | -21% | 5%[0.501 µM]
CC1CC=CC2C1C(=O)N(Cc1ccccc1)C2c1ccc2ccccc2c1Br (stereo not drawn) | . | 21% | . | ? | -6% | .
CCN(CC)c1ccc(/C=C2/SC(=O)N(C(C)C)C2=O)o1 | -1% | 5% | ? | 3.2µM* | ? | 7.1µM*
CN1CCN(c2cc(=O)n(C3CCCCC3)c(=O)[nH]2)CC1 | -1% | 27% | 7% | 18% | -15% | 35µM*
CCCCNCCOCCSc1ccc(Cl)cc1 | 1% | ? | ? | -10% | 1.4µM* | 8.9µM*
